# Results filed as inconclusive are left out. Entries that show only a call come without a potency. Unmarked numbers belong to inactive results. Calls of active or inactive are those of the source. The call rests on the fitted dose curve; in most records, active means well fitted inhibition curve with a large enough effect; inconclusive means small, poorly fitted or top-dose-only effect; inactive means flat fitted curve, though single readings scatter.
# Legend:
# [1] = qHTS profiling for inhibitors of Plasmodium falciparum proliferation (AID 504749); further: nearly all actives have a fitted effect of over 60% in size; conditions: P. falciparum in erythrocytes, SYBR Green DNA, 72 h, at 28.7 µM (top of the series)
# Outline: (§1)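 Each compound contacts P. falciparum-infected red blood cells for 72 h at 37 C; lysis buffer (Tris, EDTA, saponin, Triton X, SYBR Green I) is added and fluorescence measured next morning; values normalized to controls.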
# [2] = test system: 3D7; assay: as above; conditions: P. falciparum in erythrocytes, SYBR Green DNA, 72 h; series mostly up to 28.7 µM
# Outline: as §1
# [3] = test system: 7G8; assay: as above; conditions: P. falciparum in erythrocytes, SYBR Green DNA, 72 h; series mostly up to 28.7 µM
# Outline: as §1
# [4] = test system: AA1029; assay: as above; conditions: P. falciparum in erythrocytes, SYBR Green DNA, 72 h; series mostly up to 28.7 µM
# Outline: as §1
# [5] = test system: AS120; assay: as above; conditions: P. falciparum in erythrocytes, SYBR Green DNA, 72 h; series mostly up to 28.7 µM
# Outline: as §1
# [6] = test system: ATS189; assay: as above; conditions: P. falciparum in erythrocytes, SYBR Green DNA, 72 h; series mostly up to 28.7 µM
# Outline: as §1
# [7] = test system: ATS95; assay: as above; conditions: P. falciparum in erythrocytes, SYBR Green DNA, 72 h; series mostly up to 28.7 µM
# Outline: as §1
# [8] = test system: C2A; assay: as above; conditions: P. falciparum in erythrocytes, SYBR Green DNA, 72 h; series mostly up to 28.7 µM
# Outline: as §1
# [9] = test system: CP185; assay: as above; conditions: P. falciparum in erythrocytes, SYBR Green DNA, 72 h; series mostly up to 28.7 µM
# Outline: as §1
# [10] = test system: CP191; assay: as above; conditions: P. falciparum in erythrocytes, SYBR Green DNA, 72 h; series mostly up to 28.7 µM
# Outline: as §1
# [11] = test system: CP192; assay: as above; conditions: P. falciparum in erythrocytes, SYBR Green DNA, 72 h; series mostly up to 28.7 µM
# Outline: as §1
# [12] = test system: CP194; assay: as above; conditions: P. falciparum in erythrocytes, SYBR Green DNA, 72 h; series mostly up to 28.7 µM
# Outline: as §1
# [13] = test system: CP201; assay: as above; conditions: P. falciparum in erythrocytes, SYBR Green DNA, 72 h; series mostly up to 28.7 µM
# Outline: as §1
# [14] = test system: CP203; assay: as above; conditions: P. falciparum in erythrocytes, SYBR Green DNA, 72 h; series mostly up to 28.7 µM
# Outline: as §1
# [15] = test system: CP211; assay: as above; conditions: P. falciparum in erythrocytes, SYBR Green DNA, 72 h; series mostly up to 28.7 µM
# Outline: as §1
# [16] = test system: CP215; assay: as above; conditions: P. falciparum in erythrocytes, SYBR Green DNA, 72 h; series mostly up to 28.7 µM
# Outline: as §1
# [17] = test system: CP217; assay: as above; conditions: P. falciparum in erythrocytes, SYBR Green DNA, 72 h; series mostly up to 28.7 µM
# Outline: as §1
# [18] = test system: CP237; assay: as above; conditions: P. falciparum in erythrocytes, SYBR Green DNA, 72 h; series mostly up to 28.7 µM
# Outline: as §1
# [19] = test system: CP238; assay: as above; conditions: P. falciparum in erythrocytes, SYBR Green DNA, 72 h; series mostly up to 28.7 µM
# Outline: as §1
# [20] = test system: CP247; assay: as above; conditions: P. falciparum in erythrocytes, SYBR Green DNA, 72 h; series mostly up to 28.7 µM
# Outline: as §1
# Potency means the concentration at half of the fitted maximal effect.
smiles,measurement,setting,value
CCOC(=O)c1cc(-c2ccccc2)nc2ccc(C)cc12,"activity, negative = inhibition",[1]; parasite line A,17.4%
same,"activity, negative = inhibition",[1]; parasite line B,7.25%
same,Potency,[2],inactive
same,Potency,[3],inactive
same,Potency,[4],inactive
same,Potency,[5],inactive
same,Potency,[6],inactive
same,Potency,[7],inactive
same,Potency,[8],inactive
same,Potency,[9],inactive
same,Potency,[10],inactive
same,Potency,[11],inactive
same,Potency,[12],inactive
same,Potency,[13],inactive
same,Potency,[14],inactive
same,Potency,[15],inactive
same,Potency,[16],inactive
same,Potency,[17],inactive
same,Potency,[18],inactive
same,Potency,[19],inactive
same,Potency,[20],inactive
O=C1CCC(=O)N1CO,"activity, negative = inhibition",[1]; parasite line A,-2.35%
same,"activity, negative = inhibition",[1]; parasite line B,7.84%
same,Potency,[2],inactive
same,Potency,[3],inactive
same,Potency,[4],inactive
same,Potency,[5],inactive
same,Potency,[6],inactive
same,Potency,[7],inactive
same,Potency,[8],inactive
same,Potency,[9],inactive
same,Potency,[10],inactive
same,Potency,[11],inactive
same,Potency,[12],inactive
same,Potency,[13],inactive
same,Potency,[14],inactive
same,Potency,[15],inactive
same,Potency,[16],inactive
same,Potency,[17],inactive
same,Potency,[18],inactive
same,Potency,[19],inactive
same,Potency,[20],inactive
O=C(O)COc1ccccc1/C=N/NC(=O)c1ccncc1,"activity, negative = inhibition",[1]; parasite line A,7.51%
same,"activity, negative = inhibition",[1]; parasite line B,0.92%
same,Potency,[2],inactive
same,Potency,[3],inactive
same,Potency,[4],inactive
same,Potency,[5],inactive
same,Potency,[6],inactive
same,Potency,[7],inactive
same,Potency,[8],inactive
same,Potency,[9],inactive
same,Potency,[10],inactive
same,Potency,[11],inactive
same,Potency,[12],inactive
same,Potency,[13],inactive
same,Potency,[14],inactive
same,Potency,[15],inactive
same,Potency,[16],inactive
same,Potency,[17],inactive
same,Potency,[18],inactive
same,Potency,[19],inactive
same,Potency,[20],inactive
CS(=O)(=O)OCC(O)C(O)COS(C)(=O)=O (configuration not stated),"activity, negative = inhibition",[1]; parasite line A,-4.77%
same,"activity, negative = inhibition",[1]; parasite line B,-5.43%
same,Potency,[2],inactive
same,Potency,[3],inactive
same,Potency,[4],inactive
same,Potency,[5],inactive
same,Potency,[6],inactive
same,Potency,[7],inactive
same,Potency,[8],inactive
same,Potency,[9],inactive
same,Potency,[10],inactive
same,Potency,[11],inactive
same,Potency,[12],inactive
same,Potency,[13],inactive
same,Potency,[14],inactive
same,Potency,[15],inactive
same,Potency,[16],inactive
same,Potency,[17],inactive
same,Potency,[18],inactive
same,Potency,[19],inactive
same,Potency,[20],inactive
CCCc1ccc(C(=O)O)cc1,"activity, negative = inhibition",[1]; parasite line A,-2.85%
same,"activity, negative = inhibition",[1]; parasite line B,-4.82%
same,Potency,[2],inactive
same,Potency,[3],inactive
same,Potency,[4],inactive
same,Potency,[5],inactive
same,Potency,[6],inactive
same,Potency,[7],inactive
same,Potency,[8],inactive
same,Potency,[9],inactive
same,Potency,[10],inactive
same,Potency,[11],inactive
same,Potency,[12],inactive
same,Potency,[13],inactive
same,Potency,[14],inactive
same,Potency,[15],inactive
same,Potency,[16],inactive
same,Potency,[17],inactive
same,Potency,[18],inactive
same,Potency,[19],inactive
same,Potency,[20],inactive
CC(C)=CCC/C(C)=C/CC/C(C)=C/CC/C=C(\C)CC/C=C(\C)CCC=C(C)C,"activity, negative = inhibition",[1]; parasite line A,0.919%
same,"activity, negative = inhibition",[1]; parasite line B,12.5%
same,Potency,[2],inactive
same,Potency,[3],inactive
same,Potency,[4],inactive
same,Potency,[5],inactive
same,Potency,[6],inactive
same,Potency,[7],inactive
same,Potency,[8],inactive
same,Potency,[9],inactive
same,Potency,[10],inactive
same,Potency,[11],inactive
same,Potency,[12],inactive
same,Potency,[13],inactive
same,Potency,[14],inactive
same,Potency,[15],inactive
same,Potency,[16],inactive
same,Potency,[17],inactive
same,Potency,[18],inactive
same,Potency,[19],inactive
same,Potency,[20],inactive
O=C(O)Cc1nn(Cc2ccc(Br)cc2F)c(=O)c2ccccc12,"activity, negative = inhibition",[1]; parasite line A,0.835%
same,"activity, negative = inhibition",[1]; parasite line B,-5.83%
same,Potency,[2],inactive
same,Potency,[3],inactive
same,Potency,[4],inactive
same,Potency,[5],inactive
same,Potency,[6],inactive
same,Potency,[7],inactive
same,Potency,[8],inactive
same,Potency,[9],inactive
same,Potency,[10],inactive
same,Potency,[11],inactive
same,Potency,[12],inactive
same,Potency,[13],inactive
same,Potency,[14],inactive
same,Potency,[15],inactive
same,Potency,[16],inactive
same,Potency,[17],inactive
same,Potency,[18],inactive
same,Potency,[19],inactive
same,Potency,[20],inactive
C=Cc1ccc(S(=O)(=O)O)cc1,"activity, negative = inhibition",[1]; parasite line A,12.2%
same,"activity, negative = inhibition",[1]; parasite line B,-6.31%
same,Potency,[2],inactive
same,Potency,[3],inactive
same,Potency,[4],inactive
same,Potency,[5],inactive
same,Potency,[6],inactive
same,Potency,[7],inactive
same,Potency,[8],inactive
same,Potency,[9],inactive
same,Potency,[10],inactive
same,Potency,[11],inactive
same,Potency,[12],inactive
same,Potency,[13],inactive
same,Potency,[14],inactive
same,Potency,[15],inactive
same,Potency,[16],inactive
same,Potency,[17],inactive
same,Potency,[18],inactive
same,Potency,[19],inactive
same,Potency,[20],inactive
CO/N=C(\C(=O)N[C@@H]1C(=O)N2C(C(=O)[O-])=C(C[n+]3cccc4c3CCC4)CS[C@H]12)c1csc(N)n1,"activity, negative = inhibition",[1]; parasite line A,12.2%
same,"activity, negative = inhibition",[1]; parasite line B,2.56%
same,Potency,[2],inactive
same,Potency,[3],inactive
same,Potency,[4],inactive
same,Potency,[5],inactive
same,Potency,[6],inactive
same,Potency,[7],inactive
same,Potency,[8],inactive
same,Potency,[9],inactive
same,Potency,[10],inactive
same,Potency,[11],inactive
same,Potency,[12],inactive
same,Potency,[13],inactive
same,Potency,[14],inactive
same,Potency,[15],inactive
same,Potency,[16],inactive
same,Potency,[17],inactive
same,Potency,[18],inactive
same,Potency,[19],inactive
same,Potency,[20],inactive
C[C@]12CC[C@@H]3c4ccc(OC(=O)c5ccccc5)cc4CC[C@H]3[C@@H]1CC[C@@H]2O,"activity, negative = inhibition",[1]; parasite line A,-13.9%
same,"activity, negative = inhibition",[1]; parasite line B,5.42%
same,Potency,[2],6.31 µM (active)
same,Potency,[3],11.2 µM (active)
same,Potency,[4],inactive
same,Potency,[5],inactive
same,Potency,[6],inactive
same,Potency,[7],inactive
same,Potency,[8],inactive
same,Potency,[9],inactive
same,Potency,[10],inactive
same,Potency,[11],inactive
same,Potency,[12],inactive
same,Potency,[13],inactive
same,Potency,[14],inactive
same,Potency,[15],inactive
same,Potency,[16],inactive
same,Potency,[17],inactive
same,Potency,[18],4.47 µM (active)
same,Potency,[19],inactive
same,Potency,[20],inactive
CC(C)(Oc1ccc(C2CCCc3ccccc32)cc1)C(=O)O (configuration not stated),"activity, negative = inhibition",[1]; parasite line A,0.13%
same,"activity, negative = inhibition",[1]; parasite line B,7.8%
same,Potency,[2],inactive
same,Potency,[3],inactive
same,Potency,[4],inactive
same,Potency,[5],inactive
same,Potency,[6],inactive
same,Potency,[7],inactive
same,Potency,[8],inactive
same,Potency,[9],inactive
same,Potency,[10],inactive
same,Potency,[11],inactive
same,Potency,[12],inactive
same,Potency,[13],inactive
same,Potency,[14],inactive
same,Potency,[15],inactive
same,Potency,[16],inactive
same,Potency,[17],inactive
same,Potency,[18],inactive
same,Potency,[19],inactive
same,Potency,[20],inactive
Nc1ncnc2c1ncn2[C@H]1CC[C@@H](CO)O1,"activity, negative = inhibition",[1]; parasite line A,5.25%
same,"activity, negative = inhibition",[1]; parasite line B,9.47%
same,Potency,[2],inactive
same,Potency,[3],inactive
same,Potency,[4],inactive
same,Potency,[5],inactive
same,Potency,[6],inactive
same,Potency,[7],inactive
same,Potency,[8],inactive
same,Potency,[9],inactive
same,Potency,[10],inactive
same,Potency,[11],inactive
same,Potency,[12],inactive
same,Potency,[13],inactive
same,Potency,[14],inactive
same,Potency,[15],inactive
same,Potency,[16],inactive
same,Potency,[17],inactive
same,Potency,[18],inactive
same,Potency,[19],inactive
same,Potency,[20],inactive

# Reference: PubChem BioAssay (NCATS)
